Screening data (PubChem BioAssay)
This is a sample that favours compounds with a hit; in the whole collection about 0.33% have one here.
Pin1 inhibitor: human Pin1 inhibition | Q13526 | Pin1 FP peptide displacement, HiFluor488, 10 min | Potency, µM (titrated, usually from 115 µM), for the others: at the top dose activity, negative = inhibition, usual class: inhibitors | actives 0.009% (n = 390,000) | AID 504891; active means well fitted inhibition curve with a large enough effect in the polarisation, with a control signal flat, not every such curve was filed as active; inconclusive means small, poorly fitted or top-dose-only effect, or effect the other way, or a change in a side signal; inactive means no such curve, though single readings can be large or run the other way; the % refers to the polarisation; further: potency means the concentration at half of the fitted maximal effect; on the % scale 0 is the no-effect control and ±100 the full control effect
Target sequence (Q13526 whole entry, looked up): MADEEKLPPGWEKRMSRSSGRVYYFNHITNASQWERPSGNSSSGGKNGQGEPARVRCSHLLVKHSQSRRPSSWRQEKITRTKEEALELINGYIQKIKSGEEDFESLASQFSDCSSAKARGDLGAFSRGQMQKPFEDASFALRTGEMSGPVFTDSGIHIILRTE
mIDH1 inhibitor: human IDH1 R132H inhibition | IDH1-R132H enzyme, NADPH consumption, diaphorase/resazurin fluorescence | Potency, µM (doses to about 76.6 µM), for the others: top-dose activity change, negative = inhibition, actives largely listed as inhibitors | O75874 | AID 602179 | actives 0.093% (n = 390,000); further: potency means the concentration at half of the fitted maximal effect; on the % scale 0 is the no-effect control and ±100 the full control effect; nearly all actives have a fitted effect of over 65% in size
Target sequence (O75874 whole entry R132H, stated change not applied): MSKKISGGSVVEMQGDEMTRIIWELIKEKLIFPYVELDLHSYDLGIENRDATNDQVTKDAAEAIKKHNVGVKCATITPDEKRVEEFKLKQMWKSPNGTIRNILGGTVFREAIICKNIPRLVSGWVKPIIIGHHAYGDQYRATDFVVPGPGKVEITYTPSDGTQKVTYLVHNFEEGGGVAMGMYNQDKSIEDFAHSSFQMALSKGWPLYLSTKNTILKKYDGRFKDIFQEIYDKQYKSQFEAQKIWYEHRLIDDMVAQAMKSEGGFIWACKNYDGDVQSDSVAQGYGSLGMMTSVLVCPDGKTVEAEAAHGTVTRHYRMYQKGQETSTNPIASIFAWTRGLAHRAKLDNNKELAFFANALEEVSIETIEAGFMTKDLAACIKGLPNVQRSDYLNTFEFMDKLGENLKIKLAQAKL
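IDH1-R132H (0.5 ug/mL) preincubated 30 min with compound, then NADPH (0.016 mM) and alpha-KG (2 mM) added; 80 min at RT, pH 7.5. Remaining NADPH coupled via diaphorase/resazurin to fluorescence (540/590 nm); concentration-response curves normalized to no-enzyme control.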
PGK inhibitor: blocks T. brucei phosphoglycerate kinase; PGK/GAPDH coupled, Kinase-Glo luminescence, 60 min; Potency, µM (titrated, usually from 57.5 µM), inactives show top-dose activity change, negative = inhibition, most hits filed as inhibitors; actives 0.043% (n = 380,000); further: potency means the concentration at half of the fitted maximal effect; on the % scale 0 is the no-effect control and ±100 the full control effect; nearly all actives have a fitted effect of over 60% in size
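Recombinant glycosomal PGK reaction used 1,3-bisphosphoglycerate generated in-well by GAPDH (100nM final) in 100mM TEA pH 7.6, 5mM MgCl2, 0.01% Tween-20. After 60 minutes at room temperature, ATP was read by Kinase-Glo Plus luminescence end-point.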
GLS inhibitor: blocks human kidney-isoform glutaminase activity | O94925 | GLS enzymatic activity, qHTS titration | Potency, µM (series often up to 45.5 µM), inactives show at the top dose activity change, negative = inhibition, most hits filed as inhibitors | actives 0.21% (n = 410,000) | AID 624170; further: potency means the concentration at half of the fitted maximal effect; on the % scale 0 is the no-effect control and ±100 the full control effect
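Assay buffer: 45 mM KH2PO4 pH 8.2, 0.02% Tween-20. hKGA acts on L-glutamine (1 mM solution added); product glutamate is reported by an oxidase/peroxidase Amplex Red coupling, with fluorescence taken at baseline and 30 min.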
Resorufin autofl: counter-screen for mutant IDH1 inhibitors: fluorescence interference | shares compounds with mIDH1 inhibitor | Resorufin detection reagent fluorescence interference, cell-free | inhibition of signal, % at 51.2 µM | 750 tested, under 10 active | AID 623980;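 further: 0% = wells with normal resorufin and full inhibition = wells lacking resorufin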
IDH1 WT: wild-type IDH1 (human) inhibition counterscreen; shares compounds with mIDH1 inhibitor; WT IDH1 enzyme, NADPH diaphorase/resazurin fluorescence; Potency, µM (doses to about 115 µM), for inactives: at the top dose activity change, negative = inhibition, usual class: inhibitors; actives 9% (n = 750);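 further: potency means the concentration at half of the fitted maximal effect; 0% = full WT IDH1 enzyme control and full inhibition = no enzyme wells; nearly all actives have a fitted effect of over 55% in size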
Target sequence (O75874 whole entry, looked up): as the sequence (O75874 whole entry R132H, stated change not applied) above, with H132R counted along it
mIDH1 confirm: mutant IDH1 (human) inhibition, confirmed; shares compounds with mIDH1 inhibitor; actives 83% (n = 750); IDH1 R132H enzyme, NADPH diaphorase/resazurin fluorescence; Potency, µM (series often up to 76.6 µM), inactives show at the highest dose activity change, negative = inhibition, usual class: inhibitors; further: potency means the concentration at half of the fitted maximal effect; nearly all actives have a fitted effect of over 50% in size
Active calls of the source: *; i = inactive; u = inconclusive; x = no result shown. Unless noted, the call rests on the fitted dose curve; in most records, active means well fitted curve in the direction sought with a large enough effect; inconclusive means small, poorly fitted or top-dose-only effect, or another doubt; inactive means no such curve, though single readings can be large; an effect the other way counts as inactive or inconclusive.

SMILES	Pin1 inhibitor	mIDH1 inhibitor	PGK inhibitor	GLS inhibitor	Resorufin autofl	IDH1 WT	mIDH1 confirm
C=CCn1c(SCc2nc3sc(C(=O)O)c(C)c3c(=O)[nH]2)nnc1-c1ccc(C(C)(C)C)cc1	-14%	u	-17%	-25%	-5	2%	22µM*
O=S(=O)(O)OCC1OC(COS(=O)(=O)O)(C2(OS(=O)(=O)O)OC(CO)C(OS(=O)(=O)O)C(OS(=O)(=O)O)C2OS(=O)(=O)O)C(OS(=O)(=O)O)C1OS(=O)(=O)O (stereo not given)	x	x	x	5%	x	x	x
Cn1c2cc(CO)sc2c2cnn(Cc3ccccc3F)c(=O)c21	-3%	x	x	x	x	x	x
CC1=NN(C(N)=S)C(=O)C1N=Nc1cccc(Cl)c1 (stereo not given)	0%	u	-3%	15%	x	x	x
Cc1cc(N/N=C/c2ccccc2O)nc(-c2ccccc2O)n1	-6%	3%	-5%	-13%	x	x	x
CC[C@]12c3[nH]c4cc(CCC(=O)N(C)C)ccc4c3CCN1C(=O)[C@@H](CC(=O)NC/C=C(\C)CCC=C(C)C)C[C@@H]2C(=O)N1CCN(C(=O)c2ccco2)CC1	0%	u	-8%	3%	-11	-7%	32µM*
O=C1C(=Cc2ccco2)C(=O)c2ccccc21	-5%	8%	-2%	13%	x	x	x
COc1cccc(N=NC2C(=O)N(C(N)=S)N=C2C)c1 (stereo not given)	0%	u	-8%	1%	2	2%	-8%
COC(=O)c1ccc(C2c3c(-c4ccccc4O)n[nH]c3C(=O)N2Cc2cccnc2)cc1 (stereo not given)	8%	u	-14%	1%	5	0%	40µM*
O=C1c2ccccc2C(=O)N1c1cccc2ccncc12	5%	x	x	x	x	x	x
CCOC(=O)C1=C(C)OC2(O)c3ccccc3C(=O)C12O (stereo not given)	x	u	-9%	18%	3	24%	u
CC1=CC(C)(C)N2C(=O)C3(C(C#N)=C(N)Oc4cc(O)ccc43)c3c(C)c(C)cc1c32 (stereo not given)	7%	23µM*	-4%	0%	5	10%	20µM*
CCSc1sccc1C1C(C#N)=C(N)N(c2cccnc2)C2=C1C(=O)CC(C)(C)C2 (stereo not given)	1%	58µM*	-5%	25%	-3	-6%	28µM*
CCCC(=O)C1=C(c2ccc(C)c(C)c2)N(C(=O)CCC)n2c(CC)nnc2S1	-1%	3%	-3%	1%	x	x	x
O=C(O)CCN1C(=O)/C(=C2\C(=O)N(Cc3ccc(F)cc3)c3ccccc32)SC1=S	-5%	9.3µM*	-9%	-32%	-1	-12%	4µM*
CCCN1C(=O)c2[nH]nc(-c3cc(Cl)c(C)cc3O)c2C1c1ccc(O)c(OC)c1 (stereo not given)	0%	26µM*	-8%	-3%	11	u	28µM*
Cc1cc2c(s1)c1cnn(Cc3cc(F)c(F)c(F)c3F)c(=O)c1n2C	2%	x	x	x	x	x	x
CC(=O)N(C(C)=O)N1C(=O)/C(=C/c2ccc(Cl)cc2)SC1=S	-5%	u	-1%	u	7	-19%	50µM*
CC(=O)c1ccc(N2CCN(C(=O)C3CCC3)CC2)cc1	-7%	6%	i	5%	x	x	x
Cc1cc(C)cc(N(C(=O)c2ccco2)C(C(=O)NC2CCCC2)c2ccncc2)c1 (stereo not given)	0%	u	-4%	-13%	5	7%	45µM*
COc1ccc(Cl)cc1N(C(=O)c1ccco1)C(C(=O)NC1CCCC1)c1cccnc1 (stereo not given)	-6%	u	-9%	2%	2	-2%	u
C[C@H]1CN([C@@H](C)CO)C(=O)c2cccc(NS(=O)(=O)c3ccc(Cl)cc3)c2O[C@@H]1CN(C)CC1CCCCC1	-1%	45µM*	10%	6%	-4	4%	32µM*
O=C(Cn1cc(CNCc2ccccc2)nn1)Nc1cc(C(F)(F)F)ccc1Cl	-2%	x	x	x	x	x	x
CC(C)(C)OC(=O)Cc1nnc(-c2cc3ccccc3[nH]2)s1	11%	x	x	x	x	x	x
N#C/C(=C\c1ccccc1OCc1ccc(C(=O)O)cc1)C(=O)Nc1ccc(O)cc1	1%	u	2%	u	0	-26%	40µM*
SMILES	Pin1 inhibitor	mIDH1 inhibitor	PGK inhibitor	GLS inhibitor	Resorufin autofl	IDH1 WT	mIDH1 confirm
Oc1ccc(CNCc2ccccc2F)c2cccnc12	6%	x	x	x	x	x	x
Cc1c(C(=O)Oc2ccc(-c3cnc4ccccc4n3)cc2)cccc1[N+](=O)[O-]	5%	u	-7%	2%	4	31%	50µM*
COc1cc(/C=C2/C(C)=C(C#N)c3nc(N)c(C#N)c(C)c32)ccc1OCC(=O)O	-10%	-21%	0%	-11%	x	x	x
N#Cc1nc(Nc2ccc(C(F)(F)F)cc2)nc(NC2CCCC2)n1	10%	x	x	x	x	x	x
Cc1cc2c(s1)c1cnn(Cc3cc(Cl)ccc3F)c(=O)c1n2C	-4%	x	x	x	x	x	x
COc1ccc(C2Nc3ccccc3C(=O)N2Cc2ccccc2)cc1COc1ccc(NC(=O)c2ccccc2)cc1 (stereo not given)	12%	x	x	x	x	x	x
O=C1c2[nH]nc(-c3ccccc3O)c2C(c2ccccc2)N1Cc1ccco1 (stereo not given)	6%	0%	-3%	6%	x	x	x
CCOc1cc(/C=C2/C(=O)ON=C2C)ccc1OCc1ccccc1F	-10%	21µM*	-4%	-1%	2	u	28µM*
O=C(O)c1ccc2c(c1)[C@@H]1C=CC[C@@H]1[C@H](c1ccccn1)N2	u	5%	u	2.8µM*	x	x	x
O=C(O)c1cccc(N2C(=O)c3cccc4cccc(c34)C2=O)c1	-2%	-2%	-3%	4%	x	x	x
CC(=O)N1CCc2cc(S(=O)(=O)N3CCN(S(=O)(=O)c4c(F)cccc4F)CC3)ccc21	0%	x	x	x	x	x	x
COc1ccc(-c2n[nH]c3c2C(c2ccc(O)cc2)N(c2ccc(Br)cc2)C3=O)cc1 (stereo not given)	16%	-1%	-9%	4%	x	x	x
O=C1CCCC2=C1C(c1ccc(O)c(Br)c1)C1=C(CCCC1=O)N2c1ccccc1	4%	u	-7%	18%	6	11%	u
